PubChem BioAssay (NCI)
Compounds without any hit were thinned out: in the full panel of roughly 83,000, 20% have a hit.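 Method: cells in 96-well plates; compound added at one concentration; 48 h incubation; percent growth measured; values under 10 scored active.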 Unmarked numbers belong to inactive results. The source made the active and inactive calls.

What was measured:
Experiment in all cases: NCI-60 one-dose screen, 48 h (100 = growth as untreated, 0 = no growth, -100 = all killed)
Settings in all cases: 10 µM unless noted
NCI-H23 lung = tested on: NCI-H23 lung
NCI-H226 lung = tested on: NCI-H226 lung
NCI-H322M lung = tested on: NCI-H322M lung
HOP-62 NSCLC = tested on: HOP-62 NSCLC
NCI-H460 lung = tested on: NCI-H460 lung
HOP-92 NSCLC = tested on: HOP-92 NSCLC
NCI-H522 lung = tested on: NCI-H522 lung
A549/ATCC NSCLC = tested on: A549/ATCC NSCLC
786-0 renal = tested on: 786-0 renal
COLO 205 colon = tested on: COLO 205 colon
DU-145 prostate = tested on: DU-145 prostate
K-562 leukemia = tested on: K-562 leukemia
MALME-3M melanoma = tested on: MALME-3M melanoma
MDA-MB-231 breast = tested on: MDA-MB-231 breast
RXF 393 renal = tested on: RXF 393 renal
SF-268 CNS = tested on: SF-268 CNS
SF-295 CNS = tested on: SF-295 CNS
SF-539 CNS = tested on: SF-539 CNS
UACC-257 melanoma = tested on: UACC-257 melanoma
M14 melanoma = tested on: M14 melanoma

SMILES | growth (NCI-H23 lung) | growth (NCI-H226 lung) | growth (NCI-H322M lung) | growth (HOP-62 NSCLC) | growth (NCI-H460 lung) | growth (HOP-92 NSCLC) | growth (NCI-H522 lung) | growth (A549/ATCC NSCLC) | growth (786-0 renal) | growth (COLO 205 colon) | growth (DU-145 prostate) | growth (K-562 leukemia) | growth (MALME-3M melanoma) | growth (MDA-MB-231 breast) | growth (RXF 393 renal) | growth (SF-268 CNS) | growth (SF-295 CNS) | growth (SF-539 CNS) | growth (UACC-257 melanoma) | growth (M14 melanoma)
CC1=C2[C@@H](CC1)[C@]1(C)O[C@@](C(C)C)(C[C@H]1O)[C@H]2OC(=O)C1CC1c1ccccc1 (stereo not given in full) | 102% | 75.6% | 109% | 81.7% | 102% | 73.3% | 72.7% | 76.5% | 97.9% | 90.5% | 106% | 84.6% | 92.2% | 78.2% | 99.4% | 86.1% | 92.1% | 94.6% | 103% | 90.9%
CC(=O)[O][Hg][O]C(C)=O | 98.4% | 118% | 89.6% | 100% | 101% | 142% | -73.9% (active) | 103% | 103% | 88.5% | 94.8% | 29.7% | 54.3% | 110% | 98.2% | 96.6% | 90.3% | 108% | 90.8% | 88.3%
C1CCC([PH+](C2CCCCC2)C2CCCCC2[PH+](C2CCCCC2)C2CCCCC2)CC1.[Au].[CH-]1CCCCC1CC1CCCC[N-]1 (stereo not given) | -46.3% (active) | -50.6% (active) | -42% (active) | -30.6% (active) | -56.4% (active) | -34.4% (active) | -40.7% (active) | -44.4% (active) | -89.6% (active) | -47.7% (active) | -51.1% (active) | 3.54% (active) | -43.5% (active) | -44.6% (active) | -92.7% (active) | -33.6% (active) | -38.8% (active) | -75.1% (active) | -37.3% (active) | -54.6% (active)
CCN(CC)c1ccc2c(c1)OC(N)=C(C#N)C2c1cc(OC)c2c(c1)OCO2 (stereo not given) | 17.8% | 29% | 47.1% | 42% | 3.22% (active) | 38.2% | -41.7% (active) | 19.8% | 15.5% | -42.8% (active) | -3.69% (active) | 17.5% | 61.1% | 4.28% (active) | 30.9% | 21.3% | 17% | 3.37% (active) | 77.7% | 7.87% (active)
Cc1ccc(N2COOC3(OOC2)C2CC4CC(C2)CC3C4)cc1 | 89.5% | 108% | 98.7% | 93.1% | 103% | 95.5% | 92.5% | 98.7% | 96.1% | 110% | 109% | 72.6% | 110% | 112% | 115% | 97.9% | 95.5% | 96.5% | 95.3% | 97.8%
CC[C@H](C)[C@H](NC(=O)[C@H]1CCCCN1C)C(=O)N(C)[C@H](C[C@@H](OC(C)=O)c1nc(C(=O)N[C@@H](Cc2ccccc2)C[C@H](C)C(=O)OC)cs1)C(C)C | 11.8% | 12.6% | 49.3% | 20.6% | 14.6% | -0.123% (active) | -19.8% (active) | 8.91% (active) | 11.8% | -39.7% (active) | 1.75% (active) | 4.21% (active) | 65.5% | 19.5% | 38.1% | 31.2% | 2.06% (active) | -11.3% (active) | 52.9% | 3.87% (active)
CC[C@@H]1[C@@H](C)O[C@@](O)([C@@H](C)[C@H](O)[C@H](C)[C@H]2OC(=O)/C=C/C=C/[C@H](C)[C@@H]([C@@H](C)[C@@H](O)[C@H](C)[C@@]3(O)C[C@@H](O[C@H]4C[C@@H](O)[C@H](O)C(C)O4)[C@H](CC)[C@@H](C)O3)OC(=O)/C=C/C=C/[C@@H]2C)C[C@H]1O[C@@H]1C[C@@H](O)[C@H](O)C(C)O1 (stereo not given in full) | -73.9% (active) | -57.5% (active) | -96.6% (active) | -80.6% (active) | -72.6% (active) | -89.9% (active) | -81.8% (active) | -89.7% (active) | -86.1% (active) | -78.4% (active) | -97.5% (active) | -71.6% (active) | -97% (active) | -68.3% (active) | -96.7% (active) | -86.3% (active) | -86.5% (active) | -96.8% (active) | -89.5% (active) | -83.9% (active)
Oc1c(O)c(Cl)c(Cl)c(Cl)c1Cl | 26.7% | 36.8% | 44.5% | 40.1% | 15.4% | 1.08% (active) | -19.6% (active) | 20.5% | 57.2% | 69.8% | 47.5% | 24.2% | 64.7% | 44.8% | 7.31% (active) | 24.2% | 9.55% (active) | 20.9% | -9.22% (active) | 39.6%
O=C(CCCCCNC1=CC(=O)c2ccccc2C1=O)NCCC[Te]c1ccccc1 | -12.9% (active) | -54.6% (active) | -8.86% (active) | -51% (active) | -45.3% (active) | -32.4% (active) | -18.5% (active) | -45.4% (active) | -48.5% (active) | -57% (active) | -11.6% (active) | 32.7% | -52.3% (active) | -39.8% (active) | 13.8% | -26.7% (active) | -32.5% (active) | -49.7% (active) | 2.91% (active) | -37.6% (active)
Nc1c(F)cc(-c2nc3cc(F)ccc3[se]2)cc1Br | 17.4% | -16.3% (active) | 46.9% | 39.8% | 3.18% (active) | 49.7% | 67.1% | 22.5% | 95.4% | 5.84% (active) | 98.8% | 98.5% | 87% | 17.8% | 74.8% | 98.6% | 74.5% | 87.6% | 85.4% | 88%
[Cl][Hg][c]1cc(Br)cc(Br)c1 | 61.8% | 99.9% | 80% | 31.7% | 32.2% | 11.2% | -30.4% (active) | 68% | 26.3% | 91% | 79.3% | 6.31% (active) | 69.8% | 19.8% | -18.3% (active) | 25.6% | 80.2% | 38.9% | 58.5% | 46.1%
O=C(Nc1ccc([N+](=O)[O-])cc1)C(Cl)(Cl)Cl | 96.5% | 97.8% | 90.1% | 96.9% | 104% | 88% | 106% | 94% | 96.6% | 107% | 96.7% | 98.2% | 97.6% | 95% | 116% | 97.6% | 96.9% | 94.2% | 96.7% | 94.1%
N#CC1(c2ccccc2)CCN(Cc2ccccc2)CC1 | 98.9% | 101% | 144% | 106% | 104% | 51.8% | 92.6% | 99.5% | 101% | 105% | 107% | 98.3% | 138% | 110% | 105% | 94.9% | 89.9% | 107% | 115% | 106%
COc1ccc(Nc2ccc([N+](=O)[O-])cc2[N+](=O)[O-])cc1CN(CCCl)CCCl | 18.4% | 39.7% | 45.8% | 35.8% | 7.13% (active) | 39.2% | 21.1% | 33.5% | 18.4% | 38% | 35.8% | 24.4% | 55.1% | 44.1% | -1.08% (active) | 24.9% | 37.6% | 15.9% | 62.9% | 46.7%
c1ccc(CSC(c2ccccc2)c2ccccc2)cc1 | 101% | 111% | 119% | 116% | 105% | 76.2% | 97.6% | 103% | 91.3% | 101% | 121% | 105% | 110% | 119% | 119% | 112% | 114% | 105% | 105% | 99.1%
Cc1ccccc1NC(=NCCCN1CC1)Nc1ccccc1C | 97.7% | 83.1% | 97.6% | 119% | 81.7% | 77.2% | 84.9% | 86.4% | 100% | 102% | 90.1% | 94% | 105% | 64.4% | 85.3% | 86.5% | 103% | 109% | 103% | 91.3%
